We go through 19 molecules from PubChem BioAssay (Tox21).

Assay [1] is described as follows: qHTS assay to identify small molecule agonists of the vitamin D receptor (VDR) signaling pathway - cell viability counter screen (AID 743224; active = well fitted curve in the direction sought with a large enough effect in the repeat runs; an effect the other way counts as inactive or inconclusive; note: nearly all actives have a fitted effect of over 50% in size; note: potency is the fitted concentration of half-maximal effect). Summed up: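 Plated VDR-bla cells (4 h, 37C) received compound, incubated 16 h, then LiveBLAzer substrate 2 h RT; CellTiter-Glo added afterwards, luminescence read at 30 min.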
On the technique in general: qHTS replaces the single test concentration by a dilution series.

Assay [2] is described as follows: qHTS assay to identify small molecule antagonists of the vitamin D receptor (VDR) signaling pathway - cell viability counter screen (AID 743225; active = well fitted curve in the direction sought with a large enough effect in the repeat runs; an effect the other way counts as inactive or inconclusive; note: nearly all actives have a fitted effect of over 50% in size; note: potency is the fitted concentration of half-maximal effect). Summed up:
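Cytotoxicity counter screen read by CellTiter-Glo luminescence (30 min, room temperature) in the same wells as the VDR-bla antagonist readout. HEK 293T VDR-UAS-bla cells had 16 h at 37C with compound and 3 nM (final) 1-alpha,25-dihydroxyvitamin D3, then 2 h with FRET substrate.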

The nature of assay [3]: qHTS assay to identify small molecule agonists of the NFkB signaling pathway - cell viability counter screen (AID 1159515). Note: nearly all actives have a fitted effect of over 55% in size. Note: potency is the fitted concentration of half-maximal effect. Summed up:
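Using the same wells as the NFkB reporter read, ME-180 NFkB-bla cells given compounds for 5 hr were assessed for viability via CellTiter-Glo, with luminescence taken after a 30 min room-temperature incubation.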

A short description of assay [4]: qHTS assay to identify small molecule agonists of the endoplasmic reticulum stress response signaling pathway (AID 1159516; active = well fitted activation curve with a large enough effect in the signal ratio in the repeat runs, not every such curve was filed as active; the % refers to the signal ratio). Put shortly:
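An ESRE-bla HeLa cell assay: compounds were pin-transferred from DMSO onto overnight-plated cells and left 5 hr at 37 C. Substrate was then loaded for 2 hr at room temperature before reading fluorescence at 460 nm and 530 nm.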

The nature of assay [5]: qHTS assay to identify small molecule agonists of the endoplasmic reticulum stress response signaling pathway - cell viability counter screen (AID 1159517). Note: nearly all actives have a fitted effect of over 50% in size. Note: potency is the fitted concentration of half-maximal effect. Summed up:
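CellTiter-Glo was added to wells already read for beta-lactamase FRET, and luminescence was recorded 30 min later. Cells: ESRE-bla HeLa, 1,500 per well, compound exposure 5 hr at 37 C.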

The target of assay [6] is Nuclear receptor ROR-gamma (Homo sapiens) (UniProt P51449). As to the kind of experiment: qHTS assay to identify small molecule antagonists of the retinoid-related orphan receptor gamma (ROR-gamma) signaling pathway (AID 1159521; active = well fitted curve in the direction sought with a large enough effect in the repeat runs; an effect the other way counts as inactive or inconclusive; note: nearly all actives have a fitted effect of over 50% in size; note: potency is the fitted concentration of half-maximal effect). Summed up: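 Antagonist read-out: drop in luminescence (ONE-Glo) from an RORE-LUC reporter in CHO cells with doxycycline-inducible ROR-gamma; 2 hr compound pretreatment, 1 uM doxycycline, 16 hr incubation at 37 C.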

The nature of assay [7]: qHTS assay to identify small molecule agonists of the AP-1 signaling pathway - cell viability counter screen (AID 1159525). Note: nearly all actives have a fitted effect of over 55% in size. Note: potency is the fitted concentration of half-maximal effect. Summed up:
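ME-180 AP-1-bla, 2500 cells/well, Opti-MEM + 0.5% dialyzed FBS; overnight 37 °C; cpd 15-pt titration, 5 h 37 °C; CellTiter-Glo 30 min RT; luminescence read; normalised to TOAB and DMSO controls.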

Assay [8] can be described thus: qHTS assay to identify small molecule agonists of the AP-1 signaling pathway (AID 1159526).
Assay [9] concerns the target Retinoic acid receptor RXR-alpha (Homo sapiens) (UniProt P19793). As to the kind of experiment: qHTS assay to identify small molecule agonists of the RXR signaling pathway (AID 1159527). Note: nearly all actives have a fitted effect of over 35% in size. Summed up:
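Agonist-mode beta-lactamase reporter assay: HEK 293T RXR-alpha-UAS-bla cells treated 16 hr at 37 C with compounds, 9-cis retinoic acid as positive control. LiveBLAzer FRET substrate, 405 nm excitation, 460/530 nm emission.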

A short description of assay [10]: qHTS assay to identify small molecule antagonists of the retinoid-related orphan receptor gamma (ROR-gamma) signaling pathway - cell viability counter screen (AID 1159520; active = well fitted curve in the direction sought with a large enough effect in the repeat runs; an effect the other way counts as inactive or inconclusive; note: nearly all actives have a fitted effect of over 50% in size; note: potency is the fitted concentration of half-maximal effect). Summed up: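 Tet-on ROR gamma CHO cells (1,000/well) were plated 4 hr, given compounds in DMSO for 2 hr at 37 C, then induced with 1 uM final doxycycline for 16 hr. Viability was read as ATP by CellTiter-Glo luminescence after 30 min.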

Values joined by “and” are separate entries in the source; they are usually repeats but may differ in a detail not shown here. Equal values may be shown once. Inconclusive results are not listed. Some compounds were tested as several samples or in several runs, with calls that do not always agree. Active and inactive are the calls of the source. Unless noted, calls come from the whole dose curve.

Sequence of Retinoic acid receptor RXR-alpha (Homo sapiens) (P19793 whole entry, looked up): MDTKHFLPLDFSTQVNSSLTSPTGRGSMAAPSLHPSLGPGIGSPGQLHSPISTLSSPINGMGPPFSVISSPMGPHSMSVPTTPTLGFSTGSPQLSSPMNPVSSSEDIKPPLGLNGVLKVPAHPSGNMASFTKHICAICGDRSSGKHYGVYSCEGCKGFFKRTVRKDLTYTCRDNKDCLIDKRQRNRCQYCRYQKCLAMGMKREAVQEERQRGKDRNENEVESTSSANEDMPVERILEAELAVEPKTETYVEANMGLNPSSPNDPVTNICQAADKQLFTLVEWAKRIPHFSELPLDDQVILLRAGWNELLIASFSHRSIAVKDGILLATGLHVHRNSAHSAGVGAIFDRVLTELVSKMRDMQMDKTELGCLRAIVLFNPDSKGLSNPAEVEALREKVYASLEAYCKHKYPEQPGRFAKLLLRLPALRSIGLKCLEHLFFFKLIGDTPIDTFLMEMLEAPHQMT

As to `O=C(O)c1cc(I)cc(I)c1I`, the Potency entry in [1], in assay [2], in assay [3], in [4], in assay [5] and in assay [6] was “inactive” throughout. The Potency entry in [7] and in assay [8] was “inactive” in each case.
In the case of `CN1CC[C@]23c4c5ccc(O)c4O[C@H]2[C@@H](O)CC[C@H]3[C@H]1C5`, the Potency entry in assay [1], in assay [2], in [3], in assay [4], in [5] and in assay [6] was “inactive” in each case. The Potency result in [7], in assay [8] and in assay [9] was “inactive” each time.
Consider `COC(=O)Cc1ccccc1`, for which the Potency entry in [1], in [3], in [4], in assay [5], in assay [6] and in assay [7] was “inactive” throughout. Moreover, in assay [8], the Potency result was “inactive”.
In the case of `C=CCOCC1CO1` (centres undefined), the Potency result in assay [1], in assay [2], in assay [3], in assay [4], in assay [5] and in [6] was “inactive” throughout. Further, the Potency result in assay [7], in [8] and in assay [9] was “inactive” in each case.
With `CCCCC(CC)CO[N+](=O)[O-]` (centres undefined), the Potency entry in assay [1], in assay [2], in [3], in [4], in assay [5] and in [6] was “inactive” each time. The Potency result in [7] and in assay [8] was “inactive” each time.
In the case of `CCCCCCCCCCCC[N+](C)(C)CCOc1ccccc1`, the Potency in [1] was 24.6 µM (active) and inactive; in assay [2], 21.9 µM (active) and 21.3 µM (active); in assay [3], 13.8 µM (active) and inactive; in assay [5], 15.5 µM (active) and 19 µM (active); in [10], 61.1 µM (active); in assay [6], 27.3 µM (active). The Potency in assay [7] is 49 µM (active) and 23.9 µM (active).
Take `O=P(OCC(Br)CBr)(OCC(Br)CBr)OCC(Br)CBr` (centres undefined): the Potency entry in assay [3], in [5], in [10], in [7] and in assay [8] was “inactive” each time.
On to `C[C@@H]1C[C@@H]([C@H](O)CC2CC(=O)NC(=O)C2)C(=O)[C@@H](C)C1`, for which the Potency result in assay [2], in [3], in [4], in assay [5] and in [7] was “inactive” in each case. Further, the Potency in assay [6] was 383 nM (active) and 137 nM (active) and 237 nM (active).
Consider `[Cl-].[Cl-].[Hg+2]`, for which the Potency in assay [2] was 1.22 µM (active) and 3.47 µM (active); in assay [3] it was 3.45 µM (active) and 49 µM (active); in [5], 48.8 µM (active); in assay [10], 48.3 µM (active) and 1.09 µM (active); in assay [7], 4.88 µM (active) and 4.36 µM (active).
Consider `CN1C[C@H](C(=O)N[C@]2(C)O[C@@]3(O)[C@@H]4CCCN4C(=O)[C@H](Cc4ccccc4)N3C2=O)C=C2c3cccc4[nH]cc(c34)C[C@H]21`, for which the Potency result in assay [1], in assay [2], in assay [3], in assay [5], in assay [10] and in [7] was “inactive” in each case. Besides, the Potency entry in [8] and in [9] was “inactive” throughout. In addition, the Potency in assay [6] is 54.7 µM (active) and inactive.
As for `COc1ccc(C(O)(c2cncnc2)C2CC2)cc1` (centres undefined), the Potency entry in assay [1], in [4], in [5], in assay [10], in [6] and in assay [7] was “inactive” throughout. The Potency result in assay [8] and in assay [9] was “inactive” each time.
With `COc1ccccc1N1CCNCC1`, the Potency result in assay [2], in assay [3], in [4], in assay [5], in [7] and in assay [8] was “inactive” in each case. Besides, the Potency result in assay [9] is “inactive”.
`C[N+]1(CCF)[C@@H]2CC[C@H]1CC(OC(=O)C(O)(c1ccccc1)c1ccccc1)C2` (some centres undefined): the Potency result in assay [1], in assay [2], in assay [3], in assay [4], in assay [5] and in assay [6] was “inactive” each time. The Potency result in [7], in assay [8] and in assay [9] was “inactive” in each case.
With `C=CCc1ccc(OC(=O)Cc2ccccc2)c(OC)c1`, the Potency entry in assay [1], in [3], in assay [4], in assay [5], in [7] and in [8] was “inactive” throughout.
Consider `O=C(O)c1ccc(=O)[nH]c1`, for which the Potency result in [1], in assay [2], in [3], in assay [4], in [5] and in assay [6] was “inactive” in each case. The Potency result in [7], in assay [8] and in assay [9] was “inactive” throughout.
As to `O=C(N[C@H]1CN2CCC1CC2)c1ccc2c(c1)OCCO2`, the Potency entry in assay [1], in assay [2], in assay [3], in assay [4], in [5] and in assay [6] was “inactive” in each case. In addition, the Potency result in assay [7] and in [8] was “inactive” each time.
Regarding `OCC1CO1` (centres undefined), the Potency entry in [2], in [3], in assay [4], in [5], in [6] and in assay [7] was “inactive” in each case. In addition, the Potency result in [8] and in [9] was “inactive” in each case.
Regarding `CC(=O)OC(c1ccccc1)C(Cl)(Cl)Cl` (centres undefined), the Potency entry in assay [1], in assay [4], in assay [5], in assay [10], in [6] and in assay [7] was “inactive” each time. Further, the Potency entry in [8] and in assay [9] was “inactive” each time.
As to `O=C(O)C(F)(F)C(F)(F)C(F)(F)C(F)(F)C(F)(F)F`, the Potency result in assay [1], in assay [4], in [5], in assay [10], in assay [6] and in assay [7] was “inactive” in each case. Besides, the Potency entry in [8] and in assay [9] was “inactive” in each case.
